Several values for one entry are separate records, joined by “and”; a condition that tells them apart may be missing. Identical values can stand only once. Inconclusive results are not listed. A call without a number means that no potency is given here. More than one record can exist for a structure, and the calls need not agree. Activity calls are given as the source filed them. Calls follow the shape of the dose curve; as a rule, active = well fitted curve in the direction sought with a large enough effect in the repeat runs; inconclusive = weak or mixed curves; inactive = no such curve, though single readings can be large; an effect the other way counts as inactive or inconclusive.
Key:
[1] = qHTS RealTime-Glo MT Cell Viability Assay in HepG2 cells - 40 hour (AID 1224870); also: nearly all actives have a fitted effect of over 50% in size; also: potency is read from the fitted curve at half-maximal effect
Summary of the method: (§1)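 HepG2 cells mixed with RealTime-Glo MT reagents (NanoLuc plus cell-permeant prosubstrate) were seeded at 600 cells/well, incubated 5 h at 37 C/5% CO2, then pinned with compounds in DMSO; nonlytic luminescence tracked viability during 40 h treatment.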

[2] = A CellTox Green Cytotoxicity Assay to monitor cytotoxicity in HEK293 cells - 40 hour (AID 1224871); also: nearly all actives have a fitted effect of over 45% in size; also: potency is read from the fitted curve at half-maximal effect
Summary of the method: (§2)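 Real-time, in one plate: 600 HEK293 cells/well with dead-cell DNA dye, pinned compound after 5 h, 37 C incubation over 40 h; viable cells give no appreciable fluorescence.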

[3] = qHTS RealTime-Glo MT Cell Viability Assay in HEK293 cells - 16 hour (AID 1224872); also: nearly all actives have a fitted effect of over 50% in size; also: potency is read from the fitted curve at half-maximal effect
Summary of the method: (§3)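 Quantitative high-throughput screen of the Tox21 10K library in HEK293: cells and RealTime-Glo reagents plated together, compound added at 5 h, luminescence monitored through 40 h at 37 C.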

[4] = qHTS RealTime-Glo MT Cell Viability Assay in HepG2 cells - 8 hour (AID 1224873); also: nearly all actives have a fitted effect of over 55% in size; also: potency is read from the fitted curve at half-maximal effect
Summary of the method: as §1

[5] = qHTS RealTime-Glo MT Cell Viability Assay in HEK293 cells - 40 hour (AID 1224874); conditions: RealTime-Glo luminescence; max response: stronger effect = lower value; also: nearly all actives have a fitted effect of over 50% in size; also: potency is read from the fitted curve at half-maximal effect
Summary of the method: (§4)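 Kinetic, non-lysing viability readout. Seed HEK293 (600/well) with reagent, incubate 5 h at 37 C/5% CO2, pin 23 nL compound in DMSO, incubate at 37 C, read luminescence at 0, 8, 16, 24, 32, 40 h.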

[6] = A CellTox Green Cytotoxicity Assay to monitor cytotoxicity in HEK293 cells - 24 hour (AID 1224875); also: series mostly up to about 77 µM; nearly all actives have a fitted effect of over 45% in size
Summary of the method: as §2

[7] = A CellTox Green Cytotoxicity Assay to monitor cytotoxicity in HepG2 cells - 16 hour (AID 1224876); also: nearly all actives have a fitted effect of over 45% in size; also: potency is read from the fitted curve at half-maximal effect
Summary of the method: (§5)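 Cytotoxicity was tracked as dead-cell DNA fluorescence in HepG2 cells treated with test compounds at 37 C; each time-point value comes from one kinetic series spanning 0, 8, 16, 24, 32 and 40 h.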

[8] = qHTS RealTime-Glo MT Cell Viability Assay in HepG2 cells - 32 hour (AID 1224877); also: nearly all actives have a fitted effect of over 55% in size; also: potency is read from the fitted curve at half-maximal effect
Summary of the method: (§6)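 Compound treatment began 5 h after plating HepG2 cells (600/well) with NanoLuc luciferase and prosubstrate. Plates stayed at 37 C for 40 h; luminescence was captured at six time points, 0 h through 40 h.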

[9] = A CellTox Green Cytotoxicity Assay to monitor cytotoxicity in HepG2 cells - 24 hour (AID 1224878); also: nearly all actives have a fitted effect of over 45% in size; also: potency is read from the fitted curve at half-maximal effect
Summary of the method: as §5

[10] = A CellTox Green Cytotoxicity Assay to monitor cytotoxicity in HepG2 cells - 40 hour (AID 1224879); also: nearly all actives have a fitted effect of over 40% in size; also: potency is read from the fitted curve at half-maximal effect
Summary of the method: as §5

[11] = qHTS RealTime-Glo MT Cell Viability Assay in HEK293 cells - 0 hour (AID 1224880)
Summary of the method: as §4

[12] = A CellTox Green Cytotoxicity Assay to monitor cytotoxicity in HEK293 cells - 32 hour (AID 1224881); also: nearly all actives have a fitted effect of over 40% in size; also: potency is read from the fitted curve at half-maximal effect
Summary of the method: as §2

[13] = A CellTox Green Cytotoxicity Assay to monitor cytotoxicity in HepG2 cells - 0 hour (AID 1224882); also: nearly all actives have a fitted effect of over 35% in size
Summary of the method: as §5

[14] = A CellTox Green Cytotoxicity Assay to monitor cytotoxicity in HepG2 cells - 32 hour (AID 1224883); also: nearly all actives have a fitted effect of over 50% in size; also: potency is read from the fitted curve at half-maximal effect
Summary of the method: as §5

[15] = A CellTox Green Cytotoxicity Assay to monitor cytotoxicity in HEK293 cells - 8 hour (AID 1224884); also: nearly all actives have a fitted effect of over 35% in size; also: potency is read from the fitted curve at half-maximal effect
Summary of the method: as §2

[16] = qHTS RealTime-Glo MT Cell Viability Assay in HepG2 cells - 16 hour (AID 1224885); also: nearly all actives have a fitted effect of over 50% in size; also: potency is read from the fitted curve at half-maximal effect
Summary of the method: as §6

[17] = qHTS RealTime-Glo MT Cell Viability Assay in HEK293 cells - 24 hour (AID 1224886); also: nearly all actives have a fitted effect of over 50% in size; also: potency is read from the fitted curve at half-maximal effect
Summary of the method: as §3

[18] = qHTS RealTime-Glo MT Cell Viability Assay in HEK293 cells - 8 hour (AID 1224887); also: nearly all actives have a fitted effect of over 50% in size; also: potency is read from the fitted curve at half-maximal effect
Summary of the method: as §4

[19] = A CellTox Green Cytotoxicity Assay to monitor cytotoxicity in HEK293 cells - 16 hour (AID 1224888); also: nearly all actives have a fitted effect of over 35% in size
Summary of the method: as §2

[20] = qHTS RealTime-Glo MT Cell Viability Assay in HepG2 cells - 0 hour (AID 1224889); also: nearly all actives have a fitted effect of over 50% in size
Summary of the method: as §6

## O=C(c1cc(O)c(O)c(O)c1)c1ccc(O)c(O)c1O
[1]
  Potency: inactive
[2]
  Potency: inactive
[3]
  Potency: inactive
[4]
  Potency: inactive
[5]
  max response: -21.1% (inactive) and -21.4% (inactive) and -9.65% (inactive)
[6]
  Potency: inactive
[7]
  Potency: inactive
[8]
  Potency: inactive
[9]
  Potency: inactive
[10]
  Potency: inactive
[11]
  Potency: inactive
[12]
  Potency: inactive
[13]
  Potency: inactive
[14]
  Potency: inactive
[15]
  Potency: inactive
[16]
  Potency: inactive
[17]
  Potency: inactive
[18]
  Potency: inactive
[19]
  Potency: inactive

## O=S(=O)(O)CCS
[1]
  Potency: inactive
[2]
  Potency: inactive
[3]
  Potency: inactive
[4]
  Potency: inactive
[5]
  max response: 0.917% (inactive) and -2.58% (inactive)
[6]
  Potency: inactive
[8]
  Potency: inactive
[9]
  Potency: inactive
[10]
  Potency: inactive
[11]
  Potency: inactive
[12]
  Potency: inactive
[13]
  Potency: inactive
[14]
  Potency: inactive
[15]
  Potency: inactive
[16]
  Potency: inactive
[17]
  Potency: inactive
[18]
  Potency: inactive
[19]
  Potency: inactive
[20]
  Potency: inactive

## OCC#CCO
[1]
  Potency: inactive
[2]
  Potency: inactive
[3]
  Potency: inactive
[4]
  Potency: inactive
[5]
  max response: 0.572% (inactive) and 1.12% (inactive)
[6]
  Potency: inactive
[7]
  Potency: inactive
[8]
  Potency: inactive
[9]
  Potency: inactive
[10]
  Potency: inactive
[11]
  Potency: inactive
[12]
  Potency: inactive
[14]
  Potency: inactive
[15]
  Potency: inactive
[16]
  Potency: inactive
[17]
  Potency: inactive
[18]
  Potency: inactive
[19]
  Potency: inactive
[20]
  Potency: inactive

## NC(=O)/N=N/C(N)=O
[1]
  Potency: inactive
[2]
  Potency: inactive
[3]
  Potency: inactive
[4]
  Potency: inactive
[5]
  max response: 1.69% (inactive) and 1.16% (inactive)
[6]
  Potency: inactive
[7]
  Potency: inactive
[8]
  Potency: inactive
[9]
  Potency: inactive
[10]
  Potency: inactive
[11]
  Potency: inactive
[12]
  Potency: inactive
[13]
  Potency: inactive
[14]
  Potency: inactive
[15]
  Potency: inactive
[16]
  Potency: inactive
[17]
  Potency: inactive
[18]
  Potency: inactive
[19]
  Potency: inactive

## CCCCCCCCCCCCN
[1]
  Potency: inactive and 34.7 µM (active)
[2]
  Potency: inactive and 49 µM (active)
[3]
  Potency: inactive and 38.9 µM (active)
[4]
  Potency: inactive and 21.9 µM (active)
[5]
  Potency: 43.6 µM (active)
  max response: 3.89% (inactive) and -9.66% (inactive)
[7]
  Potency: inactive and 19.5 µM (active)
[8]
  Potency: inactive and 24.5 µM (active)
[9]
  Potency: inactive and 19.5 µM (active)
[10]
  Potency: inactive and 21.9 µM (active)
[11]
  Potency: inactive
[12]
  Potency: inactive and 43.6 µM (active)
[13]
  Potency: inactive
[14]
  Potency: inactive and 21.9 µM (active)
[15]
  Potency: inactive and 49 µM (active)
[16]
  Potency: inactive and 24.5 µM (active)
[17]
  Potency: inactive and 38.9 µM (active)
[18]
  Potency: inactive and 38.9 µM (active)

## COCC(=O)O
[1]
  Potency: inactive
[2]
  Potency: inactive
[3]
  Potency: inactive
[4]
  Potency: inactive
[5]
  max response: 0.194% (inactive) and 4.44% (inactive)
[6]
  Potency: inactive
[8]
  Potency: inactive
[9]
  Potency: inactive
[10]
  Potency: inactive
[11]
  Potency: inactive
[12]
  Potency: inactive
[13]
  Potency: inactive
[14]
  Potency: inactive
[15]
  Potency: inactive
[16]
  Potency: inactive
[17]
  Potency: inactive
[18]
  Potency: inactive
[19]
  Potency: inactive
[20]
  Potency: inactive

## Nc1c(S(=O)(=O)O)cc(Br)c2c1C(=O)c1ccccc1C2=O
[1]
  Potency: inactive
[2]
  Potency: inactive
[3]
  Potency: inactive
[4]
  Potency: inactive
[5]
  max response: 0.275% (inactive) and -15.6% (inactive)
[6]
  Potency: inactive
[7]
  Potency: inactive
[8]
  Potency: inactive
[9]
  Potency: inactive
[10]
  Potency: inactive
[11]
  Potency: inactive
[12]
  Potency: inactive
[13]
  Potency: inactive
[14]
  Potency: inactive
[15]
  Potency: inactive
[16]
  Potency: inactive
[17]
  Potency: inactive
[18]
  Potency: inactive
[19]
  Potency: inactive
[20]
  Potency: inactive

## C=C(C)C(=O)OCCCCCCCCCCCC
[1]
  Potency: inactive
[2]
  Potency: inactive
[3]
  Potency: inactive
[4]
  Potency: inactive
[5]
  max response: 0.0102% (inactive) and 4.38% (inactive)
[6]
  Potency: inactive
[7]
  Potency: inactive
[8]
  Potency: inactive
[9]
  Potency: inactive
[10]
  Potency: inactive
[11]
  Potency: inactive
[12]
  Potency: inactive
[13]
  Potency: inactive
[14]
  Potency: inactive
[15]
  Potency: inactive
[16]
  Potency: inactive
[17]
  Potency: inactive
[18]
  Potency: inactive
[19]
  Potency: inactive
[20]
  Potency: inactive

## Cc1cc(NS(=O)(=O)c2ccc(N)cc2)no1
[1]
  Potency: inactive
[2]
  Potency: inactive
[3]
  Potency: inactive
[4]
  Potency: inactive
[5]
  max response: 3.11% (inactive) and 0.646% (inactive)
[6]
  Potency: inactive
[7]
  Potency: inactive
[8]
  Potency: inactive
[9]
  Potency: inactive
[10]
  Potency: inactive
[11]
  Potency: inactive
[12]
  Potency: inactive
[14]
  Potency: inactive
[15]
  Potency: inactive
[16]
  Potency: inactive
[17]
  Potency: inactive
[18]
  Potency: inactive
[19]
  Potency: inactive
[20]
  Potency: inactive

## Cc1ccc(C)c(C)c1
[1]
  Potency: inactive
[2]
  Potency: inactive
[3]
  Potency: inactive
[4]
  Potency: inactive
[5]
  max response: 7.97% (inactive) and 2.35% (inactive)
[6]
  Potency: inactive
[7]
  Potency: inactive
[8]
  Potency: inactive
[9]
  Potency: inactive
[10]
  Potency: inactive
[11]
  Potency: inactive
[12]
  Potency: inactive
[14]
  Potency: inactive
[15]
  Potency: inactive
[16]
  Potency: inactive
[17]
  Potency: inactive
[18]
  Potency: inactive
[19]
  Potency: inactive

## CN(CCOc1ccc(CC2SC(=O)NC2=O)cc1)c1ccccn1 (centres undefined)
[1]
  Potency: inactive
[2]
  Potency: inactive
[3]
  Potency: inactive
[4]
  Potency: inactive
[5]
  max response: -1.82% (inactive)
[6]
  Potency: inactive
[8]
  Potency: inactive
[9]
  Potency: inactive
[10]
  Potency: inactive
[11]
  Potency: inactive
[12]
  Potency: inactive
[13]
  Potency: inactive
[14]
  Potency: inactive
[15]
  Potency: inactive
[16]
  Potency: inactive
[17]
  Potency: inactive
[18]
  Potency: inactive
[19]
  Potency: inactive
[20]
  Potency: inactive

## OCCOCCOCCOCCO
[1]
  Potency: inactive
[2]
  Potency: inactive
[3]
  Potency: inactive
[4]
  Potency: inactive
[5]
  max response: 0.824% (inactive) and 6.75% (inactive)
[6]
  Potency: inactive
[7]
  Potency: inactive
[8]
  Potency: inactive
[9]
  Potency: inactive
[10]
  Potency: inactive
[11]
  Potency: inactive
[12]
  Potency: inactive
[13]
  Potency: inactive
[14]
  Potency: inactive
[15]
  Potency: inactive
[16]
  Potency: inactive
[17]
  Potency: inactive
[18]
  Potency: inactive
[19]
  Potency: inactive
[20]
  Potency: inactive

Source: PubChem BioAssay (Tox21)
